From PubChem BioAssay
Rows were chosen to be rich in hits. Some 7.4% of all compounds tested hit in one or more screens of this group.
SMN2 splice enh = SMN2 splice variant enhancement. Potency, µM (titrated, usually from 46.1 µM), usual class: activators. HEK293 SMN2-luciferase splicing reporter, luminescence, 30-36 h. hit rate 2.8% among 210,000; note: nearly all actives have a fitted effect of over 55% in size
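qHTS luciferase splicing reporter: luminescence rises when SMN2 exon 7 is included in transfected HEK293 cells. Compound exposure lasted 30-36 h at 37C, with 4.5 mM final sodium butyrate as control, followed by a ONE-Glo read.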
NPC1 promoter act = activators of NPC1 promoter; Huh7 NPC1 promoter luciferase reporter, 24 h; Potency, µM (titrated, usually from 9.22 µM), most hits filed as activators; hit rate 2.4% among 320,000; AID 485313; note: nearly all actives have a fitted effect of over 60% in size
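In 1536-well qHTS, Huh7 cells harboring an NPC1 promoter–luciferase construct received compound for 24 h; activation was quantified by luminescence following luciferase reagent addition.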
p53 reactivator = mutant p53 re-activation in reporter cells | H1299 p53-A138V BP100-luciferase reporter, luminescence, 24 h | Potency, µM (highest dose often 92.2 µM), most hits filed as activators | hit rate 0.063% among 320,000 | AID 504706; note: nearly all actives have a fitted effect of over 45% in size
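p53-null H1299 cells stably carrying temperature-sensitive p53-A138V and a BP100-luciferase reporter were pinned with compounds (4-point, 1:5 series) and held 24 hrs at 37 deg C. Luminescence was read 10 min after detection reagent.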
ELG1 genotoxic = inducers of genotoxicity in HEK293T ELG1-luciferase cells | Potency, µM (highest dose often 46 µM), actives largely listed as activators | AID 504466 | hit rate 1.3% among 330,000 | HEK293T ELG1-luciferase reporter, luminescence, 16 h; note: nearly all actives have a fitted effect of over 60% in size
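16 hr compound incubation (37 °C, 5% CO2) of HEK293T cells carrying luciferase-tagged ELG1; luciferase then measured by ONE-Glo luminescence after 30 min at RT.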
Rab9 promoter act = activates the Rab9 promoter; Potency, µM (series often up to 9.22 µM), hits mostly activators; AID 485297; Huh7 Rab9 promoter-luciferase reporter, luminescence, 24 h; hit rate 2.8% among 320,000; note: nearly all actives have a fitted effect of over 60% in size
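Cells were plated at 1500 per well in reduced-serum medium with 10% FBS and left 2 h. Compound in DMSO was then added for 24 h at 37 °C. Reporter signal was read by luminescence after 10 min with luciferase detection reagent.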
FLuc modulator = inhibits or activates purified firefly luciferase, miR-21 counter-screen | hit rate 6.9% among 360,000 | AID 588342 | purified FLuc, Km substrates, luminescence inhibition | Potency, µM (top dose mostly 57.5 µM), usual class: inhibitors | P08659; note: nearly all actives have a fitted effect of over 55% in size
Target sequence (P08659 whole entry, looked up): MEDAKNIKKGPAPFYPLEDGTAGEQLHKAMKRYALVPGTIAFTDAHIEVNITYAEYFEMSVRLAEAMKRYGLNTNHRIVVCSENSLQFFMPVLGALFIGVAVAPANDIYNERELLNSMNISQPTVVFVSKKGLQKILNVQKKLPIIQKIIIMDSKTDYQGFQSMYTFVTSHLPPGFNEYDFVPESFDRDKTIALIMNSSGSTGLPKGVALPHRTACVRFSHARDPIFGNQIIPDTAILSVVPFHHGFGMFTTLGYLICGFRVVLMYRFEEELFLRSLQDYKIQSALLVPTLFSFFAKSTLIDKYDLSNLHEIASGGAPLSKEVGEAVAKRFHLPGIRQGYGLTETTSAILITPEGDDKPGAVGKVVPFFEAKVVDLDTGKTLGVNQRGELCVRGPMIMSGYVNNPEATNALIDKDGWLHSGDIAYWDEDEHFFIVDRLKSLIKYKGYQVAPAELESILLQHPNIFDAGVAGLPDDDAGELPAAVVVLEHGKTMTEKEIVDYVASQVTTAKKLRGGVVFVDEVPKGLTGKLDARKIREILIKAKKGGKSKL
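Biochemical qHTS of compounds, final roughly 60 µM downward over six points, against 10 nM purified firefly luciferase using Km concentrations of substrates (10 uM D-luciferin, 10 uM ATP) in Tris acetate pH 7.5 buffer; luminescence output.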
A number is an active result; 0 = inactive; ? = inconclusive; - = no result given; [ ] = remark or other dose. Calls come from the whole dose curve; as a rule, active = well fitted curve in the direction sought with a large enough effect; inconclusive = small, poorly fitted or top-dose-only effect, or another doubt; inactive = no such curve, though single readings can be large; an effect the other way counts as inactive or inconclusive.

SMILES	SMN2 splice enh	NPC1 promoter act	p53 reactivator	ELG1 genotoxic	Rab9 promoter act	FLuc modulator
CC1=C2[C@@H]([C@H](C)CC[C@H]2/C=C(\C)C(=O)O)[C@H](O)C1	0	-	-	-	-	-
Cc1ccc2onc(CC(=O)N(C)c3ccccc3)c2c1	-	-	-	-	-	4.8µM
O=C(Nc1nc(COc2ccccc2)cs1)C1CCC1	0	?	?	?	?	12µM
Cc1ccc(SCC(=O)O/N=C(\N)c2cccc([N+](=O)[O-])c2)cc1	0	0	0	0	0	0
Cc1ccc(CSc2c(C)cnc3c2c(=O)n(C)c(=O)n3C)cc1	-	-	-	-	-	0
C[C@@H](NC(=O)[C@@H]1Cc2ccccc2CN1)C(=O)NCc1ccco1	-	0	0	0	0	0
Cc1ccc(C(=O)Nc2ccc(Cl)c(-c3nc4ncccc4o3)c2)c(C)c1	?	-	-	-	-	2.7µM
Cc1ccc(-c2csc3nc(C)n(N)c(=O)c23)o1	0	?	0	16.4µM	?	?
O=C(/C=C/c1ccco1)NC1=NCCS1	8.91µM	2.24µM	?	9.2µM	2.51µM	10.7µM
Cc1cc(C(=O)COC(=O)c2ccc(O)cc2)c(C)n1CC(F)(F)F	-	2.8µM	?	?	3.2µM	-
O=C(O)COc1ccccc1/C=N/NC(=O)CSc1nnc(SCc2cccc3ccccc23)s1	-	0	0	0	0	19µM
O=C(N/N=C/c1cc2c(cc1Br)OCO2)c1cc2ccccc2o1	-	0	0	0	0	9.5µM
CCN(CC)C(=O)CSc1nc2cc3c(cc2c(=O)n1CCCCCC(=O)NCCc1ccc(OC)c(OC)c1)OCO3	-	-	-	-	-	0
COc1ccc2nc(NC(=O)c3cccc(N4C(=O)CCC4=O)c3)sc2c1	-	0	?	0	0	0.85µM
O=C(NCc1nc2ccccc2[nH]1)C1CCCCC1	0	0	0	0	0	0
Cc1ccc(-c2nnc(SCC#CCOC(=O)c3ccco3)o2)cc1	0	0	0	?	?	17µM
Cc1ccnc(NC(=O)c2ccc3c(c2)OCO3)c1	-	0.5µM	0	?	0.45µM	2.1µM
CC(C)(C)C(=O)Nc1ccc(-c2nc3ccccc3s2)cc1	-	-	-	-	-	0.0151µM
CCC(Oc1ccccc1)C(=O)Nc1nc2ccccc2[nH]1 (centres undefined)	0	0	0	0	0	?
FC(F)(F)c1cnc(-c2cnc(-c3ccncc3)nc2)c(Cl)c1	0	?	0	0	3.2µM	?
O=C(c1cc(COc2ccc(F)cc2Cl)on1)N1CCc2ccccc2C1	-	0	0	0	0	?
Cc1nn(-c2ccccc2)c(Cl)c1/C=N/NC(=O)c1cccnc1	?	0	0	0	0	13µM
CC(C)c1ccc(/C=N/NC(=O)c2ccccn2)cc1	-	0.14µM	0	?	0.32µM	0.38µM
O=C(NCCc1ccccc1)c1ccccc1F	-	0.63µM	0	?	0.28µM	?
Clc1cccc(Cl)c1/C=C/c1nc2ccccc2[nH]1	11µM	3.5µM	?	?	4.5µM	0.67µM
SMILES	SMN2 splice enh	NPC1 promoter act	p53 reactivator	ELG1 genotoxic	Rab9 promoter act	FLuc modulator
O=[N+]([O-])c1ccc(N2CCOCC2)cc1O	-	0	0	0	0	0
CC(C)(C)c1ccc(C(=O)NCCCNC(=O)c2ccccn2)cc1	-	0	0	0	0	16.9µM
Cc1c(N=Nc2c(-c3ccc([N+](=O)[O-])cc3)[nH]n(C(N)=S)c2=O)cccc1[N+](=O)[O-]	0	0	0	0	0	?
CCc1c(C(=O)Nc2ccc(C)c(C)c2)[nH]c(C)c1C(C)=O	-	?	0	?	3.16µM	15.1µM
O=C(N/N=C/c1ccc(F)cc1)c1ccncc1	-	0	-	0	0	0
COc1ccc(N2CC(C(=O)Nc3ccncc3)CC2=O)cc1 (centres undefined)	-	0	0	0	0	0
Cc1ccnn1CC(=O)N/N=C/c1c[nH]c2ccccc12	-	0	0	0	0	0
N#Cc1ccc(C(=O)NC2=NCCS2)cc1	-	?	?	0	?	?
CC(=O)Cc1nsc(NC(=O)c2ccccc2Cl)n1	0	0	0	0	0	0
Cc1ccc(C2C(=O)c3ccccc3C2=O)cc1	-	0	0	0	0	16.9µM
O=S(=O)(Nc1cccc(-c2ccc3nncn3n2)c1)c1ccccc1F	-	0	0	?	0	0
CCCc1ccc(C(=O)O/N=C(\N)c2ccccn2)cc1	-	0	-	0.41µM	0	0.067µM
NC(=S)n1[nH]c(-c2ccc([N+](=O)[O-])cc2)c(N=Nc2cccc([N+](=O)[O-])c2)c1=O	0	0	0	0	0	?
COc1ccc(-c2noc(-c3ccc4c(c3)OCO4)n2)cc1	8.91µM	0.794µM	?	?	1.12µM	0.953µM
CCN1C(=O)/C(=C/C=C2\C=CN(CC)c3ccccc32)SC1=S	0	?	?	?	3.2µM	?
O=C(Cc1ccccc1)Nc1nnc(-c2cccs2)s1	?	?	?	?	?	0
NS(=O)(=O)c1ccc(NC(=O)c2ccc(OCC3CCCO3)cc2)cc1 (centres undefined)	-	-	0	0	-	-
Cc1ccc(-n2c(Cc3ccccc3)nnc2SCc2nc(-c3cccs3)no2)cc1C	0	-	-	-	-	?
O=C(Nc1ccc(Br)cc1)c1cc([N+](=O)[O-])cc([N+](=O)[O-])c1	-	0	0	0	0	0
C=C(C)C(=O)Nc1nnc(-c2cccs2)s1	0	0	?	0	0	17µM
COc1ccc(C(=O)Nc2nc3ccccc3[nH]2)cc1OC	11.2µM	2.82µM	?	?	2.82µM	15.1µM
CCCn1nc(C(=O)NNC(=O)Cc2ccc(S(=O)(=O)N3CCOCC3)s2)c2ccccc2c1=O	-	0	0	0	0	0
Cn1cccc1C(=O)OCC(=O)c1cc2ccccc2o1	0	0	0	0	0	12µM
Cc1cccc(CNC(=O)c2cnc3c(-c4cccc(C)c4)c(C)nn3c2C)c1	-	-	-	-	-	0
CC1CCC(NC(=O)c2ccc3c(c2)N(Cc2cccc(Cl)c2)C(=O)c2ccccc2S3(=O)=O)CC1 (centres undefined)	-	-	-	-	-	0
SMILES	SMN2 splice enh	NPC1 promoter act	p53 reactivator	ELG1 genotoxic	Rab9 promoter act	FLuc modulator
O=c1oc2ccccc2n1CCCOc1ccccc1Cl	20µM	-	-	-	-	12µM
Cc1cc(C(=O)CSc2nnc(-c3ccc(OC(F)F)cc3)o2)c(C)n1Cc1cccs1	0	0	0	0	0	0
CCCOc1ccccc1NC(=O)Nc1ccccc1Cl	0	3.5µM	0	0	2.8µM	0
COC(=O)c1c(NC(=O)c2ccc(S(=O)(=O)N3CCCCC3)cc2)sc2c1CCN(C)C2	-	-	-	-	-	0
CN(C)c1ccc(C=Nc2ccccc2C(N)=O)cc1	13µM	3.2µM	0	10µM	0.79µM	1.5µM
N#C/C(=C\c1ccc(O)c([N+](=O)[O-])c1)c1nc2ccccc2s1	0	0	0	0	0	13.5µM
COc1ccccc1Nc1ccc(Nc2ccccc2OC)nn1	-	?	?	?	?	9.5µM
CS(=O)(=O)N1CCC2(CC1)CN(c1ccc(-c3ccccc3)cc1)C2	0	-	-	-	-	-
